Rows were chosen to be rich in hits. Some 11% of all compounds tested hit in one or more screens of this group.
PNC inhibitor: perinucleolar compartment assembly inhibition | AID 2417 | activity change (PNC), negative = inhibition, % at 10 µM | PC3M PTB-GFP, PNC prevalence imaging, 16 h; active compounds read low | actives 3.1% (n = 140,000);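 active = readout at or below -70, meaning at least 70% loss of cells showing the perinucleolar compartment, a nuclear body marking cancer cells; inconclusive = readout between -30 and a set limit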;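 note: plate controls were DMSO wells for no effect and camptothecin positive control wells for full effect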
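Compounds are pinned in duplicate onto adhered PC3M cells stably expressing GFP-tagged PTB and incubated 16 h at 37 C. Cells are then fixed, nuclei stained with Hoechst, and PNC-positive cells counted.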
HPGD inh: HPGD (human) dehydrogenase inhibition; P15428; purified HPGD, NADH fluorescence kinetic, PGE2 substrate; Potency, µM, for inactives: at the top dose activity change, negative = inhibition, actives largely listed as inhibitors; actives 4.3% (n = 150,000); AID 894; active = well fitted inhibition curve with a large enough effect, not every such curve was filed as active; inconclusive = small, poorly fitted or top-dose-only effect, or another doubt; inactive = no such curve, though single readings can be large or run the other way; note: potency is the fitted concentration of half-maximal effect
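20 nM HPGD preincubated 15 min at room temperature with compound in 50 mM Tris-HCl pH 8, 0.01% Tween 20. Started with 1 mM NAD+ and 30 uM prostaglandin E2; NADH fluorescence (360/450 nm) read 5 times over 30-s intervals, last minus first.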
IMPase cell inh: IMPase inhibition in cells | P97697 | CHO-M1 cells, IP1 accumulation, HTRF TR-FRET ratio | inhibition (IP1 accumulation), % at 46.1 µM | 120,000 tested, under 10 active; active = well fitted curve in the direction sought with a large enough effect in the signal ratio, not every such curve was filed as active; inconclusive = small, poorly fitted or top-dose-only effect, or a change in a side signal; inactive = no such curve, though single readings can be large or run the other way; the % refers to the signal ratio;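 note: cells stimulated with carbachol in lithium chloride buffer; plate controls were DMSO basal wells for no effect and reference inhibitor wells for full effect; higher means more IMPase inhibition seen as more IP1 and lower FRET ratio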
Target sequence (P97697 whole entry, looked up): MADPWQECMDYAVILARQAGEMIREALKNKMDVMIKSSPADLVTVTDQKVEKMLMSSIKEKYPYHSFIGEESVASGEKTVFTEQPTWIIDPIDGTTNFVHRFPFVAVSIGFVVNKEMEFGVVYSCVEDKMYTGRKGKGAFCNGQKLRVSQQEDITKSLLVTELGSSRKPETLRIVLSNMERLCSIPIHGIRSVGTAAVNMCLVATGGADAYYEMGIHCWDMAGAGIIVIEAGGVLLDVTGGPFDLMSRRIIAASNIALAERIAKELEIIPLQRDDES
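Measured: the HTRF emission ratio (665/620 nm) plus the 620 nm donor channel, each fitted to the Hill equation to give AC50. Cells were CHO-M1 given compounds up to 46 uM and a 30 min carbachol stimulation at 37C.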
NPSR antagonist: neuropeptide S receptor (human) antagonism, cAMP; Q6W5P4; CHO-NPSR cells, cAMP TR-FRET, antagonist mode; Potency, µM (highest dose often 38.3 µM), for the others: at the highest dose activity change, negative = inhibition, usual class: inhibitors; actives 1% (n = 220,000); AID 1461; note: potency is the fitted concentration of half-maximal effect; nearly all actives have a fitted effect of over 50% in size
Target sequence (Q6W5P4 whole entry, looked up): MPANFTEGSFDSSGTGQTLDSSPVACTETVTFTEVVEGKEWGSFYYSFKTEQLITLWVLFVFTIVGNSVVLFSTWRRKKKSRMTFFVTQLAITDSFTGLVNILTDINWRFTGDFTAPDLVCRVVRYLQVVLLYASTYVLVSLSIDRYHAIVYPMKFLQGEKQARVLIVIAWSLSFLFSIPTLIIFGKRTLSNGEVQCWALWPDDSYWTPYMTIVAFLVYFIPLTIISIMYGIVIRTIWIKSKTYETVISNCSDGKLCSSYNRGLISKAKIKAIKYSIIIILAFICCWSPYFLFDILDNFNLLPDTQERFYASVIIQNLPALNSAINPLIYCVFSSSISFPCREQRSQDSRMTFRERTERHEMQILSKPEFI
IMPase Li inh: cell-permeable IMPase inhibitors with lithium potentiation | CHO-M1 cells, IP1 TR-FRET (IP-One), carbachol + lithium | Potency, µM (doses to about 59.4 µM), inactives show at the top dose activity, negative = IMPase inhibition, actives largely listed as inhibitors | actives 0.35% (n = 210,000);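 note: IP1 builds up when IMPase is blocked and the TR-FRET signal falls; potency is the fitted concentration of half-maximal effect; plate controls were basal vehicle for no effect and high inhibitor control for full effect; nearly all actives have a fitted effect of over 50% in size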
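Readout is a homogeneous TR-FRET IP1 immunoassay (Ex 320, Em 665 and 620), where raised cytosolic IP1 lowers signal. Cells were CHO-M1 treated 30 min at 37C with test compounds plus a little lithium; AC50 values came from Hill-equation fitting.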
ALDH1A1 inh: ALDH1A1 (human) enzyme inhibition; P00352; Purified ALDH1A1, NADH fluorescence, propionaldehyde substrate; Potency, µM (highest dose often 75.3 µM), for inactives: at the highest dose activity, negative = inhibition, usual class: inhibitors; actives 7.3% (n = 220,000); AID 1030; active = well fitted inhibition curve with a large enough effect, not every such curve was filed as active; inconclusive = small, poorly fitted or top-dose-only effect, or another doubt; inactive = no such curve, though single readings can be large or run the other way;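 note: potency is the fitted concentration of half-maximal effect; plate controls were no enzyme wells and a reference inhibitor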
Numbers without * were called inactive; [ ] = dose if it differs, or a comment. Unless noted, calls come from the whole dose curve; as a rule, active = well fitted curve in the direction sought with a large enough effect; inconclusive = small, poorly fitted or top-dose-only effect, or another doubt; inactive = no such curve, though single readings can be large; an effect the other way counts as inactive or inconclusive. Unless noted, % is set by controls: 0 for no effect and ±100 for the full control effect.

What do the screens show for `CSCC(=O)Nc1cc(C)on1`?
NPSR antagonist: 6%

How did S=c1[nH]nc(-c2cccnc2)n1/N=C/C=C/c1ccccc1 do in these assays?
PNC inhibitor: inconclusive; HPGD inh: 13µM*; NPSR antagonist: -20%; IMPase Li inh: 0%; ALDH1A1 inh: -16%

Results for COc1cc(C)nc(Nc2nc(C)c(C(C)=O)s2)n1 ?
PNC inhibitor: 17; IMPase cell inh: 5; NPSR antagonist: inconclusive; ALDH1A1 inh: 1.6µM*

Results for Cc1ccc(SCC2(O)CCN(S(=O)(=O)c3ccc(Cl)cc3)CC2)cc1 ?
PNC inhibitor: -100*; HPGD inh: -9%; IMPase cell inh: -9; NPSR antagonist: -9%[46.1 µM]; IMPase Li inh: 13%; ALDH1A1 inh: inconclusive

What do the screens show for `O=C(NCCc1ccccc1)C1CCN(C(=O)NCc2ccccc2)CC1`?
PNC inhibitor: -2; HPGD inh: 0%; IMPase cell inh: -5; NPSR antagonist: -2%[46.1 µM]; IMPase Li inh: -4%; ALDH1A1 inh: -2%

How did CS(=O)(=O)Nc1cccc(-c2cncnc2NCc2ccccc2)c1 do in these assays?
IMPase Li inh: -4%; ALDH1A1 inh: -1%

Results for CCCOc1ccc(C(=O)NC(C)C(=O)O)cc1 (stereo not drawn) ?
PNC inhibitor: -106*; HPGD inh: -9%; IMPase cell inh: 1; NPSR antagonist: -9%[46.1 µM]; IMPase Li inh: 13%[38.3 µM]; ALDH1A1 inh: 9%

What do the screens show for `CCCOc1ccc(N)cc1N`?
PNC inhibitor: -128*; HPGD inh: -14%; IMPase cell inh: 27; NPSR antagonist: -19%[46.1 µM]; IMPase Li inh: 24%[38.3 µM]; ALDH1A1 inh: 5.6µM*

What do the screens show for `COc1ccc2[nH]c(=S)[nH]c2c1`?
PNC inhibitor: -12; HPGD inh: 28µM*; IMPase cell inh: -4; NPSR antagonist: -4%[46.1 µM]; IMPase Li inh: -12%[38.3 µM]; ALDH1A1 inh: -6%

Results for CCOc1ccc(-n2c(-c3ccco3)n[nH]c2=S)cc1 ?
PNC inhibitor: -9; HPGD inh: inconclusive; IMPase cell inh: -9; NPSR antagonist: -10%[46.1 µM]; IMPase Li inh: inconclusive; ALDH1A1 inh: inconclusive

What do the screens show for `CC1(C)SC(=Nc2ccccc2)N(S(=O)(=O)c2ccccc2)C1=O`?
PNC inhibitor: -23; HPGD inh: -2%; NPSR antagonist: 4%; IMPase Li inh: -1%; ALDH1A1 inh: 9%

Results for COc1cc(OC)c(-c2c3cc(O)c(=O)cc-3oc3cc(O)c(O)cc23)cc1OC ?
PNC inhibitor: -27; HPGD inh: 16µM*; IMPase cell inh: 18; NPSR antagonist: -25%; IMPase Li inh: 5%; ALDH1A1 inh: 10µM*

How did Cc1cc(C)c(C#N)c(SCCS(=O)(=O)Cc2ccccc2)n1 do in these assays?
PNC inhibitor: 32; HPGD inh: -17%; IMPase cell inh: -2; NPSR antagonist: -18%[46.1 µM]; IMPase Li inh: 29%[38.3 µM]; ALDH1A1 inh: 6.3µM*

What do the screens show for `OC(CNCc1ccccn1)c1ccccc1` (stereo not drawn)?
PNC inhibitor: inconclusive; HPGD inh: -1%; IMPase cell inh: -2; NPSR antagonist: 9%[46.1 µM]; IMPase Li inh: -4%; ALDH1A1 inh: 3%

How did Cc1ccc(NC(=O)c2ccc(Cl)c(N3C(=O)C=CC3=O)c2)cc1 do in these assays?
PNC inhibitor: 27; HPGD inh: 3.5µM*; IMPase cell inh: 3; NPSR antagonist: inconclusive; IMPase Li inh: 45%[38.3 µM]; ALDH1A1 inh: 3.2µM*

What do the screens show for `CCOC(=O)C1(C(=O)O)NC(=O)CC1c1ccccc1` (stereo not drawn)?
PNC inhibitor: -95*; HPGD inh: -8%; IMPase cell inh: 3; NPSR antagonist: -3%[46.1 µM]; IMPase Li inh: 6%[38.3 µM]; ALDH1A1 inh: -8%

Results for CCCn1c(-c2nonc2N)nc2ccccc21 ?
PNC inhibitor: 249; HPGD inh: -16%; IMPase cell inh: -4; NPSR antagonist: 2%[46.1 µM]; IMPase Li inh: -7%; ALDH1A1 inh: 2%

What do the screens show for `O=C(CCCCCNC(=S)Nc1ccccc1)C[N+](=O)[O-]`?
NPSR antagonist: 10%; IMPase Li inh: 0%; ALDH1A1 inh: 3.5µM*

How did Cn1cccc1/C=N/NC(=O)Cn1cnc2ccccc21 do in these assays?
PNC inhibitor: 76; HPGD inh: -11%; IMPase cell inh: 3; NPSR antagonist: -6%[46.1 µM]; IMPase Li inh: -5%[38.3 µM]; ALDH1A1 inh: -9%

How did O=C(/C=C/c1ccc(S(=O)(=O)N2CCOCC2)cc1)NCc1ccccc1Cl do in these assays?
PNC inhibitor: 42; HPGD inh: -11%; NPSR antagonist: -12%; IMPase Li inh: 10%; ALDH1A1 inh: 8.9µM*

Results for O=C(NC(=S)Nc1ccc(O)cc1)c1ccccc1Cl ?
NPSR antagonist: -15%; IMPase Li inh: 12%; ALDH1A1 inh: 18µM*

How did CC1(CC(=O)N/N=C/c2cc([N+](=O)[O-])c(O)cc2O)OCCO1 do in these assays?
NPSR antagonist: -5%; IMPase Li inh: 5%; ALDH1A1 inh: inconclusive

Results for CC(C)c1ccc(NC(=O)c2cc3c(=O)n(C)c4ccccc4c3n2C)cc1 ?
NPSR antagonist: -13%

Results for N#Cc1ccc(N2C(=O)[C@@H]3C(C(=O)c4ccc5ccccc5n4)=NN[C@@H]3C2=O)cc1 ?
PNC inhibitor: 31; HPGD inh: -20%; IMPase cell inh: 4; NPSR antagonist: -13%[46.1 µM]; IMPase Li inh: 12%; ALDH1A1 inh: 7.9µM*

How did O=C(/C=C/c1ccc(O)cc1)c1ccccc1 do in these assays?
NPSR antagonist: 23%

What do the screens show for `Cc1cc(NC(=O)CN2CCOCC2)n(-c2ccccc2)n1`?
NPSR antagonist: -7%

What do the screens show for `Cc1nn(CCC(=O)NNC(=S)Nc2cccc(Cl)c2)c(C)c1[N+](=O)[O-]`?
PNC inhibitor: 32; HPGD inh: inconclusive; IMPase cell inh: 3; NPSR antagonist: -13%; IMPase Li inh: 11%; ALDH1A1 inh: inconclusive

How did Cc1ccc(C)c(CSc2nnc(C)c(=O)n2N)c1 do in these assays?
NPSR antagonist: 16%; IMPase Li inh: 3%; ALDH1A1 inh: -9%

What do the screens show for `Cc1ccc(NC(=O)N2CCCN(Cc3ccc(F)cc3)C2)cc1C`?
PNC inhibitor: inconclusive; HPGD inh: -15%; IMPase cell inh: 1; NPSR antagonist: -7%[46.1 µM]; IMPase Li inh: -8%[38.3 µM]; ALDH1A1 inh: -1%
